Assay outcomes (PubChem BioAssay)
CBX7 inh = inhibitors of human CBX7 binding to H3K27me3 peptide; 1.1% of 66,000 active; AlphaScreen His6-CBX7 / biotin-H3K27me3 peptide binding; hits give low values; normalised signal (fraction of DMSO) (concentration not given with the values); O95931; in the data active means normalised signal below about 0.5
Target sequence (O95931 whole entry, looked up): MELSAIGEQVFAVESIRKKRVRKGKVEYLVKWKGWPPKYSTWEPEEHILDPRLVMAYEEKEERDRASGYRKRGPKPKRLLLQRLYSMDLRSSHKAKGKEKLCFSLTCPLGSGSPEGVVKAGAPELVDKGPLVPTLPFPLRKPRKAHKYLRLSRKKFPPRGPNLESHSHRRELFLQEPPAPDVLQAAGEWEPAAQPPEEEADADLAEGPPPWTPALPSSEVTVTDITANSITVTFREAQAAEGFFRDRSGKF
A number is an active result. This excerpt belongs to a sample that is enriched for hits.

How did CN(C)c1ccc(C(=O)CC2(O)C(=O)Nc3ccccc32)cc1 (stereo unspecified) do in these assays?
CBX7 inh: inactive

How did CC(C)c1ccc(CNc2ccc3c(c2)ncn3C(C)(C)C)cc1 do in these assays?
CBX7 inh: 0.29

How did COc1cccc(N2CCN(C(=O)c3ccc4c(c3)NC(=O)c3ccccc3S4)CC2)c1 do in these assays?
CBX7 inh: inactive

What do the screens show for `O=C(NCCc1ccc(Cl)cc1)c1cc(Nc2cccc(C(F)(F)F)c2)nc2ccccc12`?
CBX7 inh: inactive

How did COc1cc(C(=O)Nc2ccccn2)cc(OC)c1OC do in these assays?
CBX7 inh: inactive

Results for CCCCNc1cc(-n2nc(C)cc2-c2ccccc2)ncn1 ?
CBX7 inh: inactive

What do the screens show for `COc1ccc(Br)cc1CNC(=O)CCCc1cn(C)c2ccccc12`?
CBX7 inh: 0.42

What do the screens show for `CC1CN(S(=O)(=O)c2ccc(C(=O)Nc3nc(-c4ccncc4)cs3)cc2)CC(C)O1` (stereo unspecified)?
CBX7 inh: inactive

What do the screens show for `CCN(CCCNC(=O)CCc1nc(-c2ccccc2F)no1)c1ccccc1`?
CBX7 inh: inactive

How did COc1ccc(-c2cc(-c3c(O)c(OC)c4occc4c3OC)[nH]n2)cc1OC do in these assays?
CBX7 inh: 0.45

Results for COc1ccc(C(NC(=O)CCc2ccccc2)c2ccc3cccnc3c2O)cc1OC (stereo unspecified) ?
CBX7 inh: 0.039

What do the screens show for `Cc1cccc(C)c1NC(=O)Cn1c(-c2cncs2)nc2ccccc21`?
CBX7 inh: inactive

How did CN1CCN(c2c(-c3ccccc3)c3cc(Cl)ccc3[nH]c2=O)CC1 do in these assays?
CBX7 inh: inactive

How did COc1ccccc1C(CCNCc1ccc(OC(C)C)cc1)c1ccc2c(c1)OCO2 (stereo unspecified) do in these assays?
CBX7 inh: 0.17

Results for CCN1CCN(c2cc(C)c3cc(NC(=O)Cc4ccc(Cl)c(Cl)c4)ccc3n2)CC1 ?
CBX7 inh: inactive

What do the screens show for `NC(=O)CSc1nnc2c(n1)[nH]c1ccccc12`?
CBX7 inh: inactive

What do the screens show for `NC(=O)c1oc2ccccc2c1NC(=O)c1c(F)cccc1F`?
CBX7 inh: inactive

What do the screens show for `CC(C)n1cnc2cc(NCc3ccccn3)ccc21`?
CBX7 inh: 0.23

What do the screens show for `Cc1cccc(C)c1Nc1c(-c2ccsc2)nc2ccccn12`?
CBX7 inh: inactive

How did COc1ccc(-n2ccnc2SCC(=O)Nc2cccc(F)c2)cc1 do in these assays?
CBX7 inh: inactive

Results for CC(C)Oc1ccc(C(=O)Nc2c(C(=O)c3ccc(Br)cc3)oc3ccccc23)cc1 ?
CBX7 inh: inactive

How did COc1ccc(OC)c2[nH]c(=O)c(CCNC(=O)C3CC3)cc12 do in these assays?
CBX7 inh: inactive

How did COc1ccc(-c2nc(-c3ccccc3)c(-c3ccc(Oc4ccccc4)cc3)[nH]2)cc1 do in these assays?
CBX7 inh: 0.47

How did CN(C)c1ccc(C2NC(C(=O)O)Cc3c2[nH]c2ccccc32)cc1 (stereo unspecified) do in these assays?
CBX7 inh: 0.25

What do the screens show for `Cc1ccc(Nc2c(-c3ccc(C)cc3)nc3ccccn23)cc1`?
CBX7 inh: inactive

How did Cc1ccc(Nc2c(-c3ccccn3)nc3ccc(Br)cn23)cc1 do in these assays?
CBX7 inh: inactive

Results for COc1ccc(-c2csc(NC(=O)CCOc3ccccc3)n2)cc1OC ?
CBX7 inh: inactive

What do the screens show for `CCOC(=O)c1cnc2c(C)cccc2c1Nc1ccc(N(C)C)cc1`?
CBX7 inh: 0.25

What do the screens show for `CC1CCN(c2c(NCc3ccc(C(=O)NC(C)c4ccccc4)cc3)c(=O)c2=O)CC1` (stereo unspecified)?
CBX7 inh: inactive

Results for CCOC(=O)c1cnc2ccc(OCC)cc2c1N1CCN(c2ccccc2OC)CC1 ?
CBX7 inh: 0.46

How did CCCCN(CCCNC(=O)C1CC(=O)N(CCc2ccccc2)C1)c1ccccc1 (stereo unspecified) do in these assays?
CBX7 inh: 0.5

What do the screens show for `COc1ccc(-c2cc3nc(C)c(CCC(=O)Nc4ccccc4OC)c(C)n3n2)c(OC)c1`?
CBX7 inh: inactive

How did CCn1cc(C(=O)N2CCC(N3CCC(C(N)=O)CC3)CC2)c(=O)c2ccc(C)nc21 do in these assays?
CBX7 inh: inactive

What do the screens show for `c1ccc(Nc2c(-c3ccccn3)nc3ccccn23)cc1`?
CBX7 inh: 0.239

How did Cc1cc(C(=O)NCCc2c[nH]c3ccccc23)nn1-c1ccccc1 do in these assays?
CBX7 inh: inactive

How did Cc1ccc([N+](=O)[O-])cc1-c1[nH]c(-c2ccccc2F)nc1-c1ccccc1 do in these assays?
CBX7 inh: 0.473

Results for COC(=O)CCNS(=O)(=O)c1ccc2c(c1)CCN2C(C)=O ?
CBX7 inh: inactive

What do the screens show for `COc1ccc(-c2cc3ccccc3n2CC(O)CN2CCCCCC2)cc1` (stereo unspecified)?
CBX7 inh: inactive

Results for O=C(Nc1ccc(F)cc1)c1nc2c(nnn2Cc2ccc3c(c2)OCCO3)c(=O)[nH]1 ?
CBX7 inh: inactive

What do the screens show for `COc1ccc(NC(=O)c2cc(C)nn2-c2ccccc2)cc1Cl`?
CBX7 inh: inactive

What do the screens show for `Cc1ccc2c(c1)c(=O)c(C(=O)c1ccccc1)cn2Cc1ccc(F)cc1`?
CBX7 inh: inactive

Results for Cn1cnc2cc(NCc3ccccc3Cl)ccc21 ?
CBX7 inh: inactive

Results for CC(C)Cc1cc(C(=O)NCc2ccccc2)no1 ?
CBX7 inh: inactive

How did O=C(Nc1nc(-c2ccccn2)cs1)c1cccc(Oc2ccccc2)c1 do in these assays?
CBX7 inh: 0.039

How did COc1cccc(OC)c1C(=O)Nc1ccc(S(=O)(=O)Nc2nccs2)cc1 do in these assays?
CBX7 inh: inactive

How did CC(C)CCNS(=O)(=O)c1ccc2c(c1)CCN2C(=O)CCCC(=O)O do in these assays?
CBX7 inh: inactive

Results for CCOc1ccccc1-n1cnc2cc(C(=O)O)ccc21 ?
CBX7 inh: inactive

What do the screens show for `COc1ccc(-c2nc(C(=O)NC(C)CCc3ccccc3)c(C)o2)cc1OC` (stereo unspecified)?
CBX7 inh: inactive

What do the screens show for `O=C(C1CCCCC1)N1CCNc2ccccc2C1`?
CBX7 inh: inactive

How did CC(C)c1ccc(NC(=O)c2cccc3c2C(=O)N(Cc2cccnc2)C3)cc1 do in these assays?
CBX7 inh: inactive

How did CCc1ccc2oc(-c3ccc(NC(=O)c4ccccc4)cc3)nc2c1 do in these assays?
CBX7 inh: inactive

Results for CCC(C)NC(=O)C1CCCN(c2nnc(-n3cccc3)s2)C1 (stereo unspecified) ?
CBX7 inh: inactive

What do the screens show for `Clc1ccc(Nc2c(-c3ccccn3)nc3cnccn23)cc1`?
CBX7 inh: inactive

Results for Cc1ccc(-n2c3c(cc(C(=O)NCCc4ccccc4)c2=O)C(=O)CC(C)(C)C3)cc1 ?
CBX7 inh: inactive

Results for Cc1ccc2c(c1)N(CCCC(=O)NCc1ccccn1)C(=O)CO2 ?
CBX7 inh: inactive

How did O=C(Nc1c(F)cc(F)cc1Br)c1cc(-c2ccc3c(c2)OCO3)on1 do in these assays?
CBX7 inh: inactive

Results for Cc1cc(C)c(C(=O)c2ccc(-c3nnc(-c4ccccc4)o3)cc2)c(C)c1 ?
CBX7 inh: inactive
